Compound activity deposited in PubChem BioAssay by National Center for Advancing Translational Sciences (NCATS).
TDP1 cell CPT: DT40-hTDP1 cell growth loss with CPT. chicken DT40 Tdp1-/-;hTDP1 cells + 20 nM CPT, ATP luminescence, 48 h. Potency, µM (highest dose often 46.2 µM), for the others: top-dose activity change, negative = growth inhibition, hits mostly inhibitors. 420,000 compounds, 12% hits; also: nearly all actives have a fitted effect of over 55% in size
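Cell growth measured by CellTiter-Glo luminescence after a minimum 48 h, 37 C compound exposure with 20 nM CPT in Tdp1-knockout DT40 cells stably expressing hTDP1, seeded 400/well; qHTS titration format.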
RORgamma inh: ROR gamma (mouse) transcription inhibition. Drosophila S2 Gal4-RORgamma UAS-luciferase reporter, 20 h. Potency, µM (series often up to 53.6 µM), for inactives: at the top dose activity change, negative = inhibition, actives largely listed as inhibitors. 310,000 compounds, 5.4% hits. AID 2551; also: nearly all actives have a fitted effect of over 60% in size
Target sequence (P51450 whole entry, looked up, the tested form may be a part): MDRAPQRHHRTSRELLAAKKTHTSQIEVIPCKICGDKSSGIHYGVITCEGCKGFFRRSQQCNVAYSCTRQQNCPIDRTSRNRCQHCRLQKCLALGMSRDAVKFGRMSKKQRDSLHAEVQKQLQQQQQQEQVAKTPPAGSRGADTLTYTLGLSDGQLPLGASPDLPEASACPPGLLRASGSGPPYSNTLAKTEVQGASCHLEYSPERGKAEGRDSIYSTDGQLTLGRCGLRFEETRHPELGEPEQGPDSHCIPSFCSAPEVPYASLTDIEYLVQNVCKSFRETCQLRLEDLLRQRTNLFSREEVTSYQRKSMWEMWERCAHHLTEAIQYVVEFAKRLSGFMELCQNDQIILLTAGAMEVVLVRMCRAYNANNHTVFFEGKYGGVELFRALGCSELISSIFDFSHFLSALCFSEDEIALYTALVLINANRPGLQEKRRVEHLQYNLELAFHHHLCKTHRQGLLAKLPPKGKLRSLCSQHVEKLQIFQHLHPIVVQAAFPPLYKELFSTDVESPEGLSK
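Luminescence from a UAS-regulated Photinus luciferase reporter in stably transfected Drosophila Schneider cells is measured; decreased signal marks ROR gamma inhibition. Fusion expression is induced by 700 uM copper sulfate for 20 hr.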
TDP1 block: TDP1 (human) enzyme inhibition; Q9NUW8; recombinant TDP1, AlphaScreen DNA substrate cleavage; Potency, µM (series often up to 130 µM), inactives show at the highest dose activity change, negative = inhibition, hits mostly inhibitors; 350,000 compounds, 0.28% hits; AID 485290; also: nearly all actives have a fitted effect of over 40% in size
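Tdp1 1 nM final; 15 min RT w/ cpd; substrate 15 nM, 5 min; beads 10 ug/ml, 10 min; AlphaScreen read. Neg ctrl: no enzyme.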
DT40 TDP1 no CPT: qHTS for Inhibitors of human tyrosyl-DNA phosphodiesterase 1 (TDP1): qHTS in cells in absence of CPT; AID 686978, 2013; 420,000 compounds, 15% hits; Potency, µM (top dose mostly 46.2 µM), for inactives: top-dose activity change, negative = growth inhibition, most hits filed as inhibitors; DT40 Tdp1-/- hTDP1 cells, no CPT, ATP luminescence, 48 h; also: nearly all actives have a fitted effect of over 55% in size
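Chicken DT40 Tdp1-/- cells complemented with human TDP1, screened without camptothecin (DMSO vehicle only), 400 cells/well. Compounds pin-transferred, cells incubated at 37 °C for at least 48 hr. Growth read as ATP-dependent luminescence (CellTiter-Glo, 30 min at RT).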
Gal4-VP16 FLuc: inhibits Gal4-VP16 luciferase reporter, ROR gamma counter-screen; AID 2546; Drosophila S2 Gal4-VP16 UAS-luciferase, luminescence, 20 h; Potency, µM (doses to about 53.6 µM), for inactives: at the top dose activity, negative = inhibition, hits mostly inhibitors; 310,000 compounds, 3.5% hits;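 also: Gal4-VP16 expression switched on by copper sulfate through the metallothionein promoter; nearly all actives have a fitted effect of over 50% in size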
Active calls of the source: *; u = inconclusive; x = not tested or not shown; [ ] = dose if it differs, or a comment. Most compounds without a hit are left out; they make up all but 19% or so of the library. Calls follow the shape of the dose curve; as a rule, active = well fitted curve in the direction sought with a large enough effect; inconclusive = small, poorly fitted or top-dose-only effect, or another doubt; inactive = no such curve, though single readings can be large; an effect the other way counts as inactive or inconclusive. % is scaled to controls: 0 for no effect and ±100 for the full control effect; potency is read from the fitted curve at half-maximal effect.

SMILES | TDP1 cell CPT | RORgamma inh | TDP1 block | DT40 TDP1 no CPT | Gal4-VP16 FLuc
CCc1ccccc1NC(=O)CSc1nnc2ccc3ccccc3n12 | u | x | -4.7% | u | x
Cc1cc(C)c(Cn2c3ccccc3c3cnn(CC(=O)NC4CCCCCC4)c(=O)c32)c(C)c1 | -21.9% | x | 0.0% | u | x
C[C@@H]1CCC(=O)N(CC[C@H](Oc2ccccc2)c2ccccc2)CC1 | u | 28.2% | x | 12.6µM* | -4.8%
CC1(Cc2ccc(C(F)(F)F)o2)C(=O)Nc2ccc(-c3cccc(C(F)(F)F)c3)cc21 (configuration not stated) | 14.6µM* | x | x | 11.6µM* | x
COCCNC(=O)c1cc(-c2ccc3c(c2)OCO3)on1 | -28.0% | u | 0.9% | -11.8% | u
CN(CC(=O)Nc1ccccc1N1CCOCC1)S(=O)(=O)c1ccc(Cl)cc1 | 20.6µM* | 14.7% | 4.0% | u | -1.6%
CNc1nc2c(c(=O)n(C)c(=O)n2C)n1Cc1ccccc1 | u | -7.6% | 4.2% | 13µM* | u
O/N=C(\c1ccc(Cl)cc1)c1cc2ccccc2o1 | 18.4µM* | u | 4.3% | 18.4µM* | u
CC1CC(C)CN(C(=S)Nc2ccc(OC(F)F)cc2)C1 (configuration not stated) | 14.0% | 11.2µM* | 0.6% | 5.2% | u
COCCNC(=S)N1CCC(C(=O)c2ccc3c(c2)OCCO3)CC1 | -22.1% | 28.7% | 2.6% | u | -5.7%[10 µM]
CCSc1cnn(-c2ccccc2)c(=O)c1Cl | 5.7% | x | x | u | x
COc1ccccc1C(=O)Nc1sc2c(c1C(=O)NCc1ccco1)CCCC2 | u | 39.2% | 5.9% | -19.9% | 8.6%
Cc1sc2nc(CSC(C)C(=O)N(C)CC(=O)Nc3ccccc3C(F)(F)F)[nH]c(=O)c2c1C (configuration not stated) | -26.9% | x | 4.1%[0.505 µM] | u | x
Cc1sc2nc(C3CC3)nc(SCC(=O)N3CCc4ccccc4C3)c2c1C | u | -2.4% | 2.8% | 20.6µM* | 4.9%
COc1ccc2c(c1)O/C(=C\c1sccc1C)C2=O | u | 16.7% | -3.2% | 18.4µM* | 3.0%
CCNC(=O)CC(=O)Nc1ccccc1C(=O)O | -15.1% | u | 5.7% | -0.7% | -4.2%
Cc1cccc(C(=O)Nc2ccc(NC(=O)c3ccccc3)cc2)c1 | u | 16.6% | x | u | 8.8%
Cc1ccc(C2=Nc3ccccc3N(CC(=O)NCc3ccccc3Cl)C(=O)C2)cc1C | u | x | 4.5% | 20.6µM* | x
O=C(NCCc1ccccc1)C(=O)NCC(c1cccnc1)N1CCN(c2ccccc2)CC1 (configuration not stated) | 20.6µM* | x | 3.9% | 16.4µM* | x
CCc1nnc(NC(=O)CSc2nc3ccccc3o2)s1 | -1.9% | -25.1% | -4.0% | -11.2% | u
Cc1cccc(C(CC(=O)O)NC(=O)C(F)(F)F)c1 (configuration not stated) | 9.4% | 3.3% | 5.0% | 28.2% | -4.0%
Cc1ccc(-c2cc(C(F)F)n3ncc(C(=O)N4CCN5CCCC5C4)c3n2)cc1 (configuration not stated) | 14.6µM* | 7.3% | 6.8% | u | 1.8%
CS(=O)(=O)O/N=C1\CCCCC1c1ccc([N+](=O)[O-])cc1[N+](=O)[O-] (configuration not stated) | -21.5% | -19.6% | x | u | -11.8%
CCN1CCOC(=O)C1CC(=O)Nc1cccc(OC)c1 (configuration not stated) | 5.17µM* | x | 5.8% | 20.6µM* | x
COc1ccc(CCNC(=O)c2c(O)nc3cc(C)ccn3c2=O)cc1OC | -7.2% | x | -3.9% | -30.0% | x
SMILES | TDP1 cell CPT | RORgamma inh | TDP1 block | DT40 TDP1 no CPT | Gal4-VP16 FLuc
CCOC(=O)C1=C(Nc2ccc(C)cc2)CC(C)(O)C(C(=O)OCC)C1c1ccccc1 (configuration not stated) | u | 23.4% | -5.9% | u | 10.8%
CC(C)Cn1c(=O)c2ccccc2n2c(CCC(=O)N3CCN(c4ccccc4)CC3)nnc12 | u | x | 4.9% | 16.4µM* | x
CCOC(=O)c1c(C)c(C(=O)NCc2ccccc2OC)c(C)n1C | u | 16.9% | 6.9% | 12.6µM* | 3.5%
COc1cc(C2NC(=S)NC3=C2CCc2ccccc23)cc(OC)c1OC (configuration not stated) | -12.3% | 5.62µM* | 8.2% | u | 10µM*
CCCc1cc(C(=O)NNC(=S)Nc2cccc(C)c2)cs1 | -22.1% | 2.24µM* | 5.4% | u | u
COc1ccc(C(=O)NCCc2nnc3ccc(SCC(=O)N4CCOCC4)nn23)cc1 | 11.2% | 18.5% | 4.2% | 8.4% | -5.0%
COc1ccc(S(=O)(=O)Nc2ccc(Cc3ccncc3)cc2)cc1C | 13µM* | 31.8% | 4.5% | u | 22.4µM*
COc1ccc(Br)cc1CNC(=O)C1CCN(S(=O)(=O)N2CCCCC2)CC1 | -14.2% | 37.0% | 2.1% | u | -10.2%
CC(C)C(=O)NC(c1ccco1)c1c(O)ccc2ccccc12 (configuration not stated) | u | 25.2% | 3.1% | u | -7.4%
COc1ccc2c(c1OC)C(=O)OC2N1C(=O)CC[C@H]1C(=O)Nc1ccc2c(c1)OCO2 (some centres not stated) | 3.2% | -6.4% | x | -1.4% | -5.2%
COC(=O)C1CSC(C(=O)OC)N1C(=O)Nc1ccc(Cl)c(Cl)c1 (configuration not stated) | -0.2% | 14.8% | -2.8% | -21.3% | -0.8%
COc1ccc(NC(=O)CC2CC3CCC2C3)cn1 (configuration not stated) | -6.7% | 14.9% | 0.0% | -6.3% | -13.3%
CCCCOc1ccccc1-c1ccccc1CN1[C@@H](C(C)C)COCCS1(=O)=O | 16.4µM* | x | -9.8%[56.1 µM] | 18.4µM* | x
COc1ccc(CNC(=O)CCS(=O)(=O)Cc2ccc(C)cc2)c(OC)c1 | -4.7% | 13.9% | -2.6% | -13.1% | 6.5%[10 µM]
CC(=O)C1CCC2C3CCC4=CC(=O)C=CC4(C)C3CCC12C (configuration not stated) | 20.6µM* | x | x | 11.6µM* | x
Cc1c(Cl)cccc1NC(CC(=O)c1ccccc1)C(=O)O (configuration not stated) | 14.6µM* | 7.94µM* | 2.2% | u | 6.31µM*
O=C(NCCc1ccccc1F)c1[nH]c(C(F)(F)F)nc1-c1ccccc1 | 0.7% | x | x | -30.0% | x
CCCNC(=O)C(Cc1ccc(I)cc1)NC(=O)c1ccc2ccccc2n1 (configuration not stated) | u | x | -1.9% | 20.6µM* | x
O=C(c1ccc2c(c1)N(Cc1c(F)cccc1Cl)C(=O)c1ccccc1S2)N1CCCC1 | u | x | 4.7% | 23.1µM* | x
